From PubChem
An excerpt weighted towards active compounds, which were near 9.8% of everything screened.
CBFb RUNX1 block = inhibitors of human CBF-beta and RUNX1 interaction. AlphaScreen CBFb-His/RUNX1-biotin binding, biochemical. Potency, µM (series often up to 59.8 µM), hits mostly inhibitors. AID 1477. Q01196+Q13951. 230,000 tested, under 10 active
Target sequence (Q01196 whole entry, looked up): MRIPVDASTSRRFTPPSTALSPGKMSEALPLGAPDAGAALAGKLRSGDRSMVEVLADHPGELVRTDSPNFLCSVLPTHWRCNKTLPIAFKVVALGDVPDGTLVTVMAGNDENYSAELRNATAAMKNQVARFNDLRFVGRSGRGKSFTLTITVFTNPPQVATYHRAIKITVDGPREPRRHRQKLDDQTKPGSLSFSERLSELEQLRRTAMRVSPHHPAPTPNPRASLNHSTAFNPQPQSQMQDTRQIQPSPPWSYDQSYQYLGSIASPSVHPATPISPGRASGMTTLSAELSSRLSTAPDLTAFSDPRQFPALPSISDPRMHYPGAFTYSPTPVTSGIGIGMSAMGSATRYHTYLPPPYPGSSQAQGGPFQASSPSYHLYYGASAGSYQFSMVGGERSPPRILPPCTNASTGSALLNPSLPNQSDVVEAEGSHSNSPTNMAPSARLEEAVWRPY
Target sequence (Q13951 whole entry, looked up): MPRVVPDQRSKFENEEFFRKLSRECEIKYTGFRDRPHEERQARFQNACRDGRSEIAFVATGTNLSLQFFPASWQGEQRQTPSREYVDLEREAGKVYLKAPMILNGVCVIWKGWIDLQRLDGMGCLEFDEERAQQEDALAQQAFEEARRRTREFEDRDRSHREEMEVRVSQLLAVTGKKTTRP
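CBF-beta (His) and RUNX1 (biotin), 30 nM each; 20 min preassociation; + compound, 15 min; + beads 50 ng each (Ni, streptavidin), 90 min; RT; AlphaScreen read.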
HTT ATP protect = protects HTT-Q103 PC12 cells, measured by ATP; PC12 HTT-Q103 induced, cytoprotection, ATP luminescence, 40 h; Potency, µM (top dose mostly 56.4 µM), hits mostly activators; 230,000 compounds, 0.14% hits; AID 1471; further: nearly all actives have a fitted effect of over 45% in size
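PC12 cells stably carrying ecdysone-inducible Htt exon 1 (Q103)–GFP were induced with 100 nM tebufenozide (final) alongside library compounds in a dose series. Cytoprotection was scored as retained ATP by ATPlite luminescence.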
HTT aggregate = mutant huntingtin aggregation inhibition; PC12 HttQ103-GFP aggregates, Acumen cytometry, 40 h; Potency, µM (series often up to 46.1 µM), actives largely listed as inhibitors; 220,000 compounds, 1.1% hits; AID 1688; further: nearly all actives have a fitted effect of over 60% in size
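Aggregate formation scored by laser-scanning cytometer (488 excitation, 500–530 emission) in lysed PC12 cells expressing Q103-GFP after 100 nM tebufenozide induction; library tested in dose series, with ATPLite reagent added in the multiplex.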
ALDH1A1 inh = ALDH1A1 (human) enzyme inhibition; 220,000 compounds, 7.3% hits; Potency, µM (highest dose often 75.3 µM), hits mostly inhibitors; P00352; Purified ALDH1A1, NADH fluorescence, propionaldehyde substrate; active means well fitted inhibition curve with a large enough effect, not every such curve was filed as active; inconclusive means small, poorly fitted or top-dose-only effect, or another doubt; inactive means no such curve, though single readings can be large or run the other way
HPGD inh = HPGD (human) dehydrogenase inhibition | P15428 | 150,000 compounds, 4.3% hits | Potency, µM, most hits filed as inhibitors | purified HPGD, NADH fluorescence kinetic, PGE2 substrate; active means well fitted inhibition curve with a large enough effect, not every such curve was filed as active; inconclusive means small, poorly fitted or top-dose-only effect, or another doubt; inactive means no such curve, though single readings can be large or run the other way
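20 nM HPGD preincubated 15 min at room temperature with compound in 50 mM Tris-HCl pH 8, 0.01% Tween 20. Started with 1 mM NAD+ and 30 uM prostaglandin E2; NADH fluorescence (360/450 nm) read 5 times over 30-s intervals, last minus first.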
KDM4E inh = JMJD2E (human) inhibition; AID 2147; JMJD2E catalytic domain, FDH-coupled NADH fluorescence (FDH is formaldehyde dehydrogenase); 230,000 compounds, 1.6% hits; Potency, µM (top dose mostly 57.1 µM), actives largely listed as inhibitors; B2RXH2; active means well fitted inhibition curve with a large enough effect, not every such curve was filed as active; inconclusive means small, poorly fitted or top-dose-only effect, or another doubt; inactive means no such curve, though single readings can be large or run the other way; further: nearly all actives have a fitted effect of over 50% in size
Each line names hits and unclear results; the compound was inactive in the other large screens. Unless noted, the call rests on the fitted dose curve; in most records, active means well fitted curve in the direction sought with a large enough effect; inconclusive means small, poorly fitted or top-dose-only effect, or another doubt; inactive means no such curve, though single readings can be large; an effect the other way counts as inactive or inconclusive.

CCc1nnc(N2C(=O)c3ccccc3C2(O)c2ccccc2)s1 (centres undefined)	KDM4E inh inconclusive (no result: ALDH1A1 inh, HPGD inh)
CC12C=C(/C=C/c3ccc(Br)cc3)C(C)(C1)C(c1ccc(Br)cc1)CC2=O (centres undefined)	none (no result: HTT aggregate, HPGD inh, KDM4E inh)
N#CC1=C(SCC(N)=O)NC(=O)CC1c1ccccc1Cl (centres undefined)	ALDH1A1 inh 20µM
N=C1/C(=C/c2cccn2Cc2ccc(F)cc2)C(=O)N=C2SC=CN12	HTT aggregate 0.0141µM (no result: HPGD inh)
CCOC(=O)c1ccc(NC(=O)Oc2cc(C)c(Cl)cc2C(C)C)cc1	none (no result: ALDH1A1 inh, HPGD inh)
O=C(Oc1nsnc1N1CCOCC1)c1ccccc1	ALDH1A1 inh 28µM
COc1cc(C(Nc2ccccn2)c2ccc3ccc(C)nc3c2O)cc(OC)c1O (centres undefined)	HTT ATP protect inconclusive, HPGD inh inconclusive, KDM4E inh 22µM
Cc1ccc(C(=O)CC(=O)c2ccc(C(C)(C)C)cc2)cc1	none (no result: HPGD inh)
COC(=O)Cn1c(C(=O)N(C)C)cc2c1C[C@H]1CN(C(=O)c3ccccc3)[C@@](Cc3ccc(OC)cc3)(C(=O)OC)[C@@H]21	none (no result: HTT aggregate)
CCOc1ccc(C(=S)N2CCOCC2)cc1	none
COc1ccc(Cl)c(N2CCN(CCCNC(=O)Nc3ccc(C)cc3)CC2)c1	HTT aggregate 35µM
CC(=O)/C(=N/Nc1cccc(Cl)c1)N1CCOCC1	ALDH1A1 inh 13µM
CC(=O)Cc1nsc(Nc2ccc3c(c2)OCCO3)n1	ALDH1A1 inh 3.2µM, HPGD inh 20µM
S=C(c1ccc(N2CCOCC2)cc1)N1CCOCC1	ALDH1A1 inh 2.2µM, HPGD inh 7.9µM, KDM4E inh inconclusive
S=C(Nc1ccc(Cl)cc1)Nc1cccc2cnccc12	HTT aggregate inconclusive, ALDH1A1 inh 18µM, HPGD inh inconclusive, KDM4E inh 14µM (no result: HTT ATP protect)
CCCCC(=O)Nc1cccc(-c2cn3ccccc3n2)c1	ALDH1A1 inh 28µM (no result: HPGD inh)
N[C@]1(C(=O)O)CCc2cc(P(=O)(O)O)ccc21	KDM4E inh 40µM (no result: HTT aggregate)
COC(=O)c1c(NC(=S)Nc2cc(OC)c(Cl)cc2OC)sc2c1CCCCC2	ALDH1A1 inh 6.3µM, HPGD inh inconclusive
COc1ccc([N+](=O)[O-])cc1/C=N/NC(=O)CNC(=O)c1cccc(F)c1	ALDH1A1 inh inconclusive, HPGD inh 25µM, KDM4E inh inconclusive
Cc1cn(-c2ccc(Br)cc2)[nH]c1=O	HPGD inh 25.1µM
COc1ccc(CNc2cc(C)nc3ncnn23)c(OC)c1	HTT aggregate inconclusive, HPGD inh 32µM
CCOC(=O)c1ccc(NC2=CC(=O)C(=O)c3ccccc32)cc1	HTT aggregate inconclusive, HPGD inh 4.5µM, KDM4E inh inconclusive
COC(=O)[C@H]1C[C@H]1[C@@H](NC(=O)c1ccc[nH]1)c1ccccc1	none (no result: HTT ATP protect, HTT aggregate, ALDH1A1 inh, HPGD inh, KDM4E inh)
COc1cccc(C(=O)NCc2ccc3c(c2)cc(C)n3C)c1	CBFb RUNX1 block inconclusive, ALDH1A1 inh inconclusive (no result: HTT ATP protect, HPGD inh)
O=C(NCCc1c[nH]c2ccccc12)OCCSS(=O)(=O)O	KDM4E inh inconclusive (no result: HPGD inh)
O=C1C=CC2=C3c4cc(O)c(O)cc4C[C@]3(O)COC2=C1	CBFb RUNX1 block inconclusive, HTT ATP protect inconclusive, HPGD inh 16µM, KDM4E inh 13µM (no result: HTT aggregate)
Cc1ccc(NC(=O)c2cc(N3C(=O)C=CC3=O)ccc2N2CCOCC2)cc1	ALDH1A1 inh 0.35µM (no result: HPGD inh)
Cc1cc(C=C2C(=O)CCCC2=O)c(C)n1-c1ccccc1	ALDH1A1 inh inconclusive
COC(=O)CN1C(=O)S/C(=C/c2ccc(N3CCCCC3)o2)C1=O	HTT aggregate inconclusive, ALDH1A1 inh 0.28µM, KDM4E inh inconclusive
CC(=O)Nc1cccc(NC(=O)CSc2nnnn2-c2ccc3c(c2)OCO3)c1	none (no result: ALDH1A1 inh, HPGD inh)
COC1=C(c2ccccc2)C(=O)c2ccccc2C1=O	HTT aggregate inconclusive, ALDH1A1 inh inconclusive (no result: HTT ATP protect)
COc1ccc(C(=O)C2CCCN(Cc3c(C)[nH]c4ccccc34)C2)c(OC)c1 (centres undefined)	HTT aggregate 35µM, ALDH1A1 inh 25µM (no result: HPGD inh)
O=C(N/N=C/c1coc2ccccc2c1=O)c1cn(-c2ccccc2)nc1-c1ccccc1	ALDH1A1 inh 3.2µM
CS(=O)(=O)N1CCN(c2ccccc2NC(=O)c2ccc(-c3ccc(Br)cc3)o2)CC1	ALDH1A1 inh inconclusive, HPGD inh inconclusive, KDM4E inh inconclusive
Cc1ccc(C(=O)COC(=O)CNC(=O)c2ccco2)cc1	none
CC(C)Oc1cccc(C(=O)NC(=S)Nc2ccc(Cl)c(C(=O)O)c2)c1	ALDH1A1 inh inconclusive
Cc1ccc(CNC(=O)c2ccccc2-n2cnnn2)cc1	none (no result: HPGD inh)
Cc1c(N=C=O)cccc1N=C=O	none (no result: CBFb RUNX1 block, HTT aggregate, KDM4E inh)
CCCCC1=CC2=C(c3ccco3)C(=O)C(C)(OC(=O)c3ccc(OC)cc3)C(=O)C2=CN1CCc1c[nH]c2ccccc12 (centres undefined)	none (no result: HTT aggregate)
O=C(c1cc2c(s1)CCCC2)N1CCN(C(=O)C2CCCO2)CC1 (centres undefined)	ALDH1A1 inh inconclusive
Nc1ccc2oc(-c3ccccc3Cl)cc(=O)c2c1O	HTT aggregate inconclusive, HPGD inh inconclusive (no result: HTT ATP protect)
O=C(NCc1cccs1)C1CCCCC1	HPGD inh 14µM
Cc1ccc(C2(c3noc(CN4CCC(C(=O)N5CCOCC5)CC4)n3)CCCC2)cc1	HTT ATP protect inconclusive (no result: HPGD inh)
C=CCCC	none (no result: HTT aggregate, KDM4E inh)
C[C@H](CCC(=O)NCCS(=O)(=O)O)C1CC[C@H]2C3CC[C@@H]4C[C@H](O)CC[C@]4(C)C3C[C@H](O)[C@]12C (some centres undefined)	none (no result: HTT aggregate, HPGD inh, KDM4E inh)
CC1CCCN(C(=O)CCCn2c(=S)[nH]c3ccccc3c2=O)C1 (centres undefined)	ALDH1A1 inh 18µM, HPGD inh 7.9µM
NC(=O)c1c(NC(=O)c2ccco2)sc2c1CCC2	ALDH1A1 inh inconclusive, HPGD inh inconclusive
O=C(N/N=C/c1ccc([N+](=O)[O-])o1)c1ccccc1NS(=O)(=O)c1cccs1	none (no result: ALDH1A1 inh, HPGD inh)
CC(=O)Nc1ccc(S(=O)(=O)N(Cc2ccco2)CC2CCCO2)cc1 (centres undefined)	ALDH1A1 inh 13µM
O=C(CC1(O)C(=O)N(CCc2ccccc2)c2ccccc21)c1ccccn1 (centres undefined)	ALDH1A1 inh inconclusive (no result: HPGD inh)
Cn1c(=O)c2c(SCc3cccnc3)nc(C3CC3)nc2n(C)c1=O	none
COc1ccc(C(OC(=O)c2ccco2)C(=O)NC(C)(C)C)cc1 (centres undefined)	none (no result: HPGD inh)
Cc1ccc(NC(=O)c2c(C)nn(-c3ccccc3)c2Cl)cc1	HPGD inh 14µM
CC1=NN(c2ccc(C)c(C)c2)C(=O)C1C(c1cccc(O)c1)C1C(=O)N(c2ccc(C)c(C)c2)N=C1C (centres undefined)	ALDH1A1 inh 0.71µM, HPGD inh 10µM
CC(C)n1c(SCC(=O)Nc2nc3c(s2)CCCC3)nc2c1c(=O)n(C)c(=O)n2C	HTT aggregate 13µM
CCOC(=O)c1c(NC(=O)CCC(=O)O)sc2c1CCCCC2	ALDH1A1 inh 8.9µM, HPGD inh 8.9µM, KDM4E inh inconclusive (no result: HTT ATP protect)
O=C(/C=C/c1ccc(O)cc1)c1c(O)cc(O)cc1O	none
COc1ccc2cnn(-c3ccc(OC(F)(F)F)cc3)c(=O)c2c1OC	none (no result: HPGD inh)
